# According to publication PMC12136788:
# Where a chain is given by its changes, count along the chain named. The full ranking holds about 24,000 sequences; the median of “enrichment r” is about 0.99, and the highest 2% start at about 3.7. Many of the other results were omitted from the sample, so the highest values are more common in it than they were.
# T1: UNK ZnF1-3 (human, UniProt Q9C0B0 31-174)
# T1 sequence: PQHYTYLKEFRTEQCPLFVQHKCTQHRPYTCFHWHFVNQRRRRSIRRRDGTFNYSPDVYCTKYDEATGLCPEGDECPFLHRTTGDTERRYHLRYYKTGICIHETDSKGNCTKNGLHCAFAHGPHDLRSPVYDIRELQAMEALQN
# B1: 129698844_129698964_1004_3pUTR_ENSMUSG00000026349_ENSMUST00000027587|mouse|control|control (ssRNA)
# RNA: GGGAGUUCUACAGUCCGACGAUCCUGCUAGCACUGAUAAAUUAUCAGAUGCACGGCUAUCUUGAACAGAAGUACUUCCUGAAUUUAGAGGUAUUGGAGCAGGGAACGUUGAUGUUGAUGGUUUCUGAAAGCUUGGGUUGGCAGCAACAGAGGAUUGAGCAUCA
# B2: chr1:184247048:184247049:-_ENSMUSG00000047539_ENSMUST00000051431|mus_mus|FALSE|FALSE (ssRNA)
# RNA: GGGAGUUCUACAGUCCGACGAUCCUGGAGCUAGAGCCAUAUUCCAAUCUACUUCCUAUUCCGAAGUCGUUUGGAUUUCCUAAGAGAGUCUAUGGCUUCCGUUGCCUUCCGUCGUUUCCGAGGGGACUCCUCACUCUGCCCAGACAACAGAGGAUUGAGCAUCA
# B3: chr11:20101544:20101545:+_ENSMUSG00000020149_ENSMUST00000020358|mus_hu|FALSE|FALSE (ssRNA)
# RNA: GGGAGUUCUACAGUCCGACGAUCUGCCGCAGCCGCCGCCCUGACUCUCCGCGCCACGGGUAAUCGAAAGAAAGGAAUGAGAUAGGCUGUUCCGGGAGAGCAAACGUCUUCCCCUACUCCGUCCCCUAGAACACAAUCAGCAGCCAACAGAGGAUUGAGCAUCA
# B4: chr17:56552419:56552420:-_ENSMUSG00000013236_ENSMUST00000086828|mus_mus|mus_mus_mus_hu_False|68_68 (ssRNA)
# RNA: GGGAGUUCUACAGUCCGACGAUCAAAAAAUACACUAUUUAAAAAAAAUGAAAUGUCACGGGAUACAAAAAAAUAUAGAGUUUUAAAAGAAAGCUGGAUUCUGGUCCCAGCCCAGUGUCCCCAGGCUGCAGAGCGGGGAGGAGCCAACAGAGGAUUGAGCAUCA
# B5: chr17:56552419:56552420:-_ENSMUSG00000013236_ENSMUST00000086828|mus_mus|mus_mus_mus_hu_False|18_68 (ssRNA)
# RNA: B4 RNA with U117G, C119A, C120G, C121G, A122C, G123A, C125G, U126G
# B6: chr15:76910149:76910150:-_ENSMUSG00000033565_ENSMUST00000166610|mus_mus|FALSE|FALSE (ssRNA)
# RNA: GGGAGUUCUACAGUCCGACGAUCAAUGCUGACGGAGGGAAGUCAUGUCUCUUAGGGGAAAGGAUCAGCUCAUCACUCGCUAUAUAACGCAGCCAAACGGGCUGCCCAACAAGCACGCACACAAGAAAUACUGUUAACAGAAAACAACAGAGGAUUGAGCAUCA
# B7: chr17:56552419:56552420:-_ENSMUSG00000013236_ENSMUST00000086828|mus_mus|mus_mus_mus_hu_False|58_68 (ssRNA)
# RNA: B4 RNA with G77C, G79C, U81A
# Molecular target: T1, UNK ZnF1-3
# Assay: nsRBNS (natural sequence RNA bind-n-seq); RBNS binding buffer (assumed for nsRBNS): 25 mM Tris pH 7.5, 150 mM KCl, 3 mM MgCl2, 0.01% Triton X-100, 500 ug/ml BSA, 20 U/ml SUPERase-In, 4 C; UNK is unkempt and MSI1 is Musashi-1; names of the RNAs are library labels; protein concentration not given here; high values mean tight binding
row,Binder,binding signal [enrichment R]
1,B1,1.96
2,B2,0.688
3,B3,1.67
4,B4,7.63
5,B5,7.03
6,B6,1.79
7,B7,11.3
